KDM5B inh: Primary screen for KDM5B Histone Demethylases FDH-coupled qHTS; KDM5B demethylase, FDH-coupled NADH fluorescence (FDH is formaldehyde dehydrogenase); Potency, µM (series often up to 57.7 µM), hits mostly inhibitors; actives 2.6% (n = 220,000); active means well fitted inhibition curve with a large enough effect; further: nearly all actives have a fitted effect of over 70% in size
Target sequence (Q9UGL1 whole entry, looked up): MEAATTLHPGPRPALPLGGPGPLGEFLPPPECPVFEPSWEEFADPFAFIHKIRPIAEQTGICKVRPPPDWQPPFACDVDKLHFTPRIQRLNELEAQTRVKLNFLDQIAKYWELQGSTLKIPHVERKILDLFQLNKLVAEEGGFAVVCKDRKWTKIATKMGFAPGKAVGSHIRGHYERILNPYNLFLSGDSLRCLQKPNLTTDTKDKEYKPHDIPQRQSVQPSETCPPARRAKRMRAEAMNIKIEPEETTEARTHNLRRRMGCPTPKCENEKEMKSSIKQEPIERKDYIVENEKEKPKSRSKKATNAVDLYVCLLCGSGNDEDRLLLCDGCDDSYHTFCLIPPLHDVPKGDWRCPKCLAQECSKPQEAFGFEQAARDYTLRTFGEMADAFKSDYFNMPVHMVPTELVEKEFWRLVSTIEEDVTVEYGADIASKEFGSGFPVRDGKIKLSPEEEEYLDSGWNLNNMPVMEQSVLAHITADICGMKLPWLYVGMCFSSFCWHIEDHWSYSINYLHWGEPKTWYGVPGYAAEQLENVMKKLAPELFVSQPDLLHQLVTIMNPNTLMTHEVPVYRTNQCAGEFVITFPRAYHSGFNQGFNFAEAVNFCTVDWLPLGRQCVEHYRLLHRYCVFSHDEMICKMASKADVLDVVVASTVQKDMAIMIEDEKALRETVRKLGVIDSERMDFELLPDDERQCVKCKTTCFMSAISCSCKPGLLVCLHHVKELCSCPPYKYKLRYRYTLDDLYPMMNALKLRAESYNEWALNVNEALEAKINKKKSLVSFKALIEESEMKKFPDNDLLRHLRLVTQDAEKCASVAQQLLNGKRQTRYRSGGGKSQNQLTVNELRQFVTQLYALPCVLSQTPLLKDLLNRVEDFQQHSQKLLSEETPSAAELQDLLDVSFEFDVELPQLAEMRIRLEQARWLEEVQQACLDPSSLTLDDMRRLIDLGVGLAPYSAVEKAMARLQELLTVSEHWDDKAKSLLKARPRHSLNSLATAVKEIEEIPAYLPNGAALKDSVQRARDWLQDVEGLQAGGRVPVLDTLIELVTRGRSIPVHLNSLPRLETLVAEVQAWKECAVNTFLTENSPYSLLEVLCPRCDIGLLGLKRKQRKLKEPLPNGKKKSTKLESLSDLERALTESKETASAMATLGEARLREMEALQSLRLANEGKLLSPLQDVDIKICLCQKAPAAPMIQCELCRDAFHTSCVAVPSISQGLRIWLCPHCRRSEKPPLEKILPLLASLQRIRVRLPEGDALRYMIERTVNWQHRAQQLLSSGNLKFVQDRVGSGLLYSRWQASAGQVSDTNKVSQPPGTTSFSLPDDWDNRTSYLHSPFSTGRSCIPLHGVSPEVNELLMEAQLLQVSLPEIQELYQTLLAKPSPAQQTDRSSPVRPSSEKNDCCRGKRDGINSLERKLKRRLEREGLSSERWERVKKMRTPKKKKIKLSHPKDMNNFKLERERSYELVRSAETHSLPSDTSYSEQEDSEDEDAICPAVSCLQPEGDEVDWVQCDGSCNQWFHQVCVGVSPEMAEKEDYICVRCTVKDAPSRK
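Compound dilutions met 200 nM (final) KDM5BΔAP for 10 min at room temperature before substrate addition. The substrate mix held 12.5 µM H3K4me3 with cofactors 25 µM α-ketoglutarate and 50 µM Fe²⁺. NADH signal gain over 30 min defined activity.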
Of the large screens only hits and unclear results are named; the others gave an inactive call. This excerpt belongs to a sample that is enriched for hits.

COCCOC1CCOC2(CCN(C(=O)c3sccc3C)CC2)C1 (stereo not given)	none
O=C(NCCCc1ccccc1)C1(CCO)CCN(c2ncccn2)C1 (stereo not given)	KDM5B inh 25.1µM
COCCNC(=O)C[C@@H]1C[C@@H](C(C)C)[C@H](CNC(=O)C2CC2)C=C1C	KDM5B inh 35µM
CCc1ccc(CNC(=O)C2COc3ccc(OC)cc3C2)cc1 (stereo not given)	none
CCOCCCn1c(=NC(C)=O)c(C#N)cc2c(=O)n3cccc(C)c3nc21	none
COc1ccc(S(=O)Cc2ccc(C(=O)NCc3cccc(OC)c3OC)o2)cc1 (stereo not given)	none
Cc1ccc(-c2cc(N3CCCN(C(=O)c4ccccc4F)CC3)n[nH]2)cc1C	none
CNC(=O)N1CCC(C2CCN(C(=O)c3ccc(OC)c(F)c3)C2)CC1 (stereo not given)	none
CNC(=O)c1cc(-c2ccc(O)c(F)c2)cc2c1OCCN2Cc1cccnc1	KDM5B inh 28.2µM
CCOc1nc2ccccc2nc1N1CCC(C(=O)Nc2ccc(NC(C)=O)cc2)CC1	none
COc1nc2nc(CCc3ccccc3)n(C)c2cc1Nc1ccncn1	none
Cc1cc(=O)n(CC(=O)Nc2ccc(C)c(C)c2)c(N2CCN(c3ccccc3)CC2)n1	none
Cc1cc(N)nc(SC(C)C(=O)c2ccc(F)cc2)n1 (stereo not given)	none
Cn1nccc1C(=O)N1CCN(C2CCN(Cc3cccnc3)C2=O)CC1 (stereo not given)	none
Cc1cccc(C)c1NC(=O)CSc1nnc(Cc2ccccc2)n1-n1cccc1	none
Cc1noc(C)c1-c1cnc(Nc2cccc(C(F)(F)F)c2)c2c1CCO2	KDM5B inh 35.5µM
O=C(NCC1Cn2cccc2C(=O)N1Cc1ccccc1)c1n[nH]c(=O)c2ccccc12 (stereo not given)	none
Cc1nn2c(c1-c1cccnc1N1CCOCC1)N(CCCc1ccccc1)CCC2	none
COc1ccccc1NC(=O)Cn1ccc2ccc(Cl)cc21	none
CCCCn1nc(C(=O)NCc2ccc(Cl)cc2)c2ccccc2c1=O	none
COc1ccccc1/C=C/CN1CC[C@@H](c2ccc3c(c2)OCO3)[C@H](O)C1	none
CC(C)(C)C1CCc2nc(SCC(N)=O)c(C#N)c(C(F)(F)F)c2C1 (stereo not given)	none
COCC(=O)N1CCC(Oc2cnc3c(ccn3-c3cncnc3)c2)CC1	none
Cc1nccn1CCN(C)Cc1cc2n(n1)CCNC2	none
COCCn1c(C)cnc1CC1CCN(C(=O)CCC2CCCC2)CC1	none
CN1C(=O)Cc2cc(S(=O)(=O)Nc3cccn4nc(C5CC5)nc34)ccc21	none
COc1ncccc1-c1ccc2ncn(Cc3ccccn3)c(=O)c2n1	KDM5B inh 35.5µM
Cc1cccc(C(C)C)c1NC(=O)COc1ncnc2ccccc12	none
CCNC(=O)NC(=O)C(C)Oc1ccc(C(=O)c2ccc(Cl)cc2)cc1 (stereo not given)	none
C[C@@H](NC(=O)NC1CCCCC1)c1onc(-c2cccnc2)c1C(=O)O	none
CC(C)c1noc(-c2cn(C3CCN(C(=O)c4ccc[nH]4)CC3)nn2)n1	none
C(#CCN1CCCCC1)COCCCOCc1ccccc1	none
COC(=O)c1cn(-c2ccccc2)nc1-c1ccc(OC)c(OC)c1	none
Cc1ccc(CC(=O)N(CC#N)C2CC2)s1	none
O=C(NCCCN1CCCC1=O)c1ccc(-c2ncc3cnc(-c4ccccc4)cn23)cc1	KDM5B inh 32µM
COc1ccc(N2C(=O)CSC23CCN(C(=O)c2cccc(OC)c2)CC3)cc1	none
O=S(Cc1ccc(Cl)cc1)Cc1cccc(C(F)(F)F)c1 (stereo not given)	none
Cc1nn2c(c1-c1ccccc1C(N)=O)N(CCCc1ccccc1)CCC2	KDM5B inh 31.6µM
Brc1ccc(-c2ccnc3nc(-c4ccco4)nn23)s1	KDM5B inh 28µM
Cc1ccccc1NC(=O)N(C)CC1CCOCC1	none
CC(C(=O)N1CCNC1=O)N(C)Cc1ccc(Cl)c(Cl)c1 (stereo not given)	none
O=C(Cc1cccc(F)c1)N1CCC(Cc2nncn2-c2ccccc2)CC1	none
COc1ccccc1-c1nnc2n1C(C(=O)NCCc1ccc(Cl)cc1)CC2 (stereo not given)	none
Cc1noc(-c2cccn3c(CNC(=O)c4ccc(F)c(Cl)c4)nnc23)n1	KDM5B inh 14µM
CC(C)CC(=O)Nc1ccc(NC(=O)c2ccccc2F)cc1	none
Cn1nc(C(=O)NCc2ccc(Cl)cc2Cl)c2ccccc2c1=O	none
Cn1cnnc1CC1CCN(C(=O)CCc2nc3ccccc3[nH]c2=O)CC1	KDM5B inh 25µM
CC(C)n1nc(C(=O)N2CCN(c3ncccn3)CC2)c2ccccc2c1=O	none
O=C(NCc1ccccn1)c1ccc(F)cc1	none
COCCN(Cc1nccs1)Cc1cn[nH]c1-c1ccc(F)cc1	none
COCC(=O)Nc1ccc(-c2c(C(C)C)nn(-c3cccc(F)c3)c2OC(C)=O)cc1	none
N#Cc1ccccc1S(=O)(=O)N1CCN(C(=O)NC2CCCC2)CC1	none
CC(C)c1noc(-c2cccn3c(CNC(=O)C4CC4)nnc23)n1	KDM5B inh 28µM
O=C(Nc1cccc(F)c1)Nc1ccc2n(c1=O)C[C@H]1C[C@@H]2CN(C(=O)c2ccc(F)cc2)C1	KDM5B inh 28.2µM
O=C(CSc1nnnn1-c1ccccc1)Nc1ccc2c(c1)OCCO2	none
COc1cccc(C(=O)N2CCC(n3cc(-c4nc(-c5ccccc5)no4)nn3)C2)c1 (stereo not given)	none
COc1ccc(-c2ccc3nnc(CNC(=O)COc4ccccc4)n3n2)cc1	KDM5B inh 28µM
CCN1CCCC1CNCc1cccs1 (stereo not given)	none
CC(C)(C)CNc1ccc(C(=O)N2CCC(CN3CCCC3=O)CC2)cn1	KDM5B inh 14.1µM
Cc1cccc(NC(=S)NCC2(C)CC(NC(=S)Nc3cccc(C)c3)CC(C)(C)C2)c1 (stereo not given)	none
CN(C)[C@H]1CCCCN(C(=O)CCc2ccc(-c3ccc(Cl)cc3)[nH]2)C1	KDM5B inh 31.6µM
Cc1ccc(C(=O)N2CCCC3(C2)C(=NC2CCCCC2)NC(=O)N3c2cccnc2)cc1 (stereo not given)	none
CCC1=C(C(=O)OC)C(c2ccc(OC)cc2OC)N2C(CC(=O)N3CCOCC3)=CSC2=N1 (stereo not given)	none
CCOc1ccccc1N1CCN(CC(=O)Nc2ccc(C)cc2F)CC1	none
C/C=C/CSc1nc2c(c(=O)[nH]c(=O)n2C)n1CCOC	none
CCOCc1nc(C2CCCN2C(=O)Nc2ccsc2C(=O)OC)no1 (stereo not given)	none
CCOC(=O)N1CCN(Cc2nc3c(c(=O)[nH]c(=O)n3C)n2CCOC)CC1	none
COc1ccccc1/C=C/CN1CCn2nc(CO)cc2C1	KDM5B inh 28µM
CCc1ccc2oc(-c3cc(NC(=O)C(C)C)ccc3O)nc2c1	none
O=C1CC(c2ccccc2F)c2c(n3c(nc4ccccc43)[nH]c2=O)N1 (stereo not given)	none
COc1ccc(C2=NS(=O)(=O)N(C)C(C(=O)N3CCCC3)=C2)cc1	none
O=C1Nc2ccc(-c3ccco3)cc2C(=O)N2CCN(C(=O)c3ccccc3)C[C@H]12	KDM5B inh 35.5µM
CC1=C(C(=O)OCC2CCCCC2)C(c2ccc(F)cc2F)CC(=O)N1 (stereo not given)	none
COc1ccccc1-c1nc(CSc2nc(C)cc(=O)[nH]2)c(C)o1	none
COCCOc1ccnc(-c2noc([C@@H]3CCCN3Cc3ccc(C(=O)O)cc3)n2)c1	none
O=C(O)c1cc2ccc(OCCc3ccccc3)cc2[nH]1	none
CCc1ccc(-c2nc(CSCC(=O)NCC(OC)OC)c(C)o2)cc1	none
COCC(=O)Nc1ccc(-c2c(CC(C)C)nn(-c3ccccc3)c2OC(C)=O)cc1	none
COC(=O)COCC(=O)N1Cc2[nH]cnc2C[C@H]1c1nc(-c2ccc(F)c(Cl)c2)no1	none
O=C(NC1CC1)c1ccc2c(c1)OCCCO2	none
CC1CCC(NC(=O)c2ccc3ncsc3c2)CC1 (stereo not given)	none
COc1ccc(C(=O)NCCc2noc(-c3ccccc3)n2)cc1F	none
CNC(=O)c1ccc2c(c1)OCCN(c1ccccc1)C2	none
CCOCCCNC(=O)N1CCC2(CC1)CC(N(C(=O)c1ccccc1)C1CC1)CCO2 (stereo not given)	none

Screening data (PubChem)
